According to PubChem BioAssay (NCATS):
Values without a mark were called inactive. Records with an inconclusive call do not appear. Where a call stands in place of a potency, no number is given. The source made the active and inactive calls. Unless noted, the call rests on the fitted dose curve; in most records, active means well fitted curve in the direction sought with a large enough effect; inconclusive means small, poorly fitted or top-dose-only effect, or another doubt; inactive means no such curve, though single readings can be large; an effect the other way counts as inactive or inconclusive.

Experiments:
[1] = AP1 Signaling Pathway (AID 357; active means well fitted curve in either direction with a large enough effect, not every such curve was filed as active;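 further: ME-180 reporter cells stimulated with EGF at its EC50 level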); settings: ME-180 AP-1-bla reporter, EGF-induced, beta-lactamase ratio, 5 h; at 7.69 µM (top of the series) unless noted
In short: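 Cells are seeded overnight, exposed to compound titrations and an EC50 level of EGF for 5 hours at 37 °C, then loaded with CCF4 dye for 2.5 hours. Beta-lactamase activity under the AP-1 element is read as a blue/green ratio.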

[2] = molecular target: Cytochrome P450 1A2 (Homo sapiens) (UniProt P05177); assay: p450-cyp1a2 (AID 410; calls by dose curve)
Cytochrome P450 1A2 (Homo sapiens), sequence (P05177 whole entry, looked up): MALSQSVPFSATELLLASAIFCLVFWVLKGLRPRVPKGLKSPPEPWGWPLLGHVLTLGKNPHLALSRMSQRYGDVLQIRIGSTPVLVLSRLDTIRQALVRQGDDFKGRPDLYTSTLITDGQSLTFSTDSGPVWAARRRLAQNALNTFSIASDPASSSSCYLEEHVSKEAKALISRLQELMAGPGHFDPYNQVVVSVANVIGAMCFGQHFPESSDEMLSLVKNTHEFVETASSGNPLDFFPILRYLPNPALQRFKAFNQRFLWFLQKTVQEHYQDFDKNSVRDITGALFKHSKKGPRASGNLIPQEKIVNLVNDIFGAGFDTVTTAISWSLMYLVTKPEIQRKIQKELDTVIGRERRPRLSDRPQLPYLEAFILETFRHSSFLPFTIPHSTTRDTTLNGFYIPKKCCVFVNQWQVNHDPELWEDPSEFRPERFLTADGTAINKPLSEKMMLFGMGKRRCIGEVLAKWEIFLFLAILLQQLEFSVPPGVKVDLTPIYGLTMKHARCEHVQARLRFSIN
In short: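 Inhibition was calculated relative to 57 uM furafylline (full inhibition). The reaction used human CYP1A2 at 20nM with Luciferin-ME at its Km, 100uM, driven by an NADPH-regenerating system for 60 min at room temperature.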

[3] = NFAT Signaling Pathway (AID 444; active means well fitted curve in either direction with a large enough effect, not every such curve was filed as active;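 further: carbachol stimulus at about its EC50 of 1 µM final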); settings: Jurkat NFAT-bla M1, carbachol, beta-lactamase ratio, 5 h; at 7.69 µM (top of the series) unless noted
In short: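 Jurkat cells carrying an NFAT-driven β-lactamase reporter and co-transfected muscarinic M1 receptor were treated with compound plus carbachol (1 uM final, an EC50 level) for 5 h at 37 °C. CCF4 loading followed for 1 h at RT; 460/530 nm ratio gave %activity.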

[4] = Stat Signaling Pathway (AID 446; active means well fitted curve in either direction with a large enough effect, not every such curve was filed as active;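 further: ME-180 cervical cancer cells given 40 pM IL-6 alongside compound; SIE-controlled beta-lactamase reporter measured as 460/530 nm FRET emission ratio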); settings: ME-180 SIE beta-lactamase reporter, IL-6 stimulated, 5 h; at 7.69 µM (top of the series) unless noted
In short: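 ME-180 cells carrying a SIE-driven beta-lactamase reporter are stimulated with 40 pM IL-6 for 5 h at 37C in the presence of compound. The 460/530 nm FRET substrate ratio is read after 2.5 h at RT. Data are normalised to 300 pM IL-6 and to 125 nM JAK inhibitor controls.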

[5] = molecular target: Glucocorticoid receptor (Homo sapiens) (UniProt P04150); assay: GR-GFP Redistribution (AID 450;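 active means compounds whose dose series gives a full or clear partial fitted curve of increased nuclear translocation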; further: potency means the concentration at half of the fitted maximal effect); settings: U2OS GR-GFP nuclear translocation, laser cytometry, 2 h
Glucocorticoid receptor (Homo sapiens), sequence (P04150 whole entry, looked up, the tested form may be a part): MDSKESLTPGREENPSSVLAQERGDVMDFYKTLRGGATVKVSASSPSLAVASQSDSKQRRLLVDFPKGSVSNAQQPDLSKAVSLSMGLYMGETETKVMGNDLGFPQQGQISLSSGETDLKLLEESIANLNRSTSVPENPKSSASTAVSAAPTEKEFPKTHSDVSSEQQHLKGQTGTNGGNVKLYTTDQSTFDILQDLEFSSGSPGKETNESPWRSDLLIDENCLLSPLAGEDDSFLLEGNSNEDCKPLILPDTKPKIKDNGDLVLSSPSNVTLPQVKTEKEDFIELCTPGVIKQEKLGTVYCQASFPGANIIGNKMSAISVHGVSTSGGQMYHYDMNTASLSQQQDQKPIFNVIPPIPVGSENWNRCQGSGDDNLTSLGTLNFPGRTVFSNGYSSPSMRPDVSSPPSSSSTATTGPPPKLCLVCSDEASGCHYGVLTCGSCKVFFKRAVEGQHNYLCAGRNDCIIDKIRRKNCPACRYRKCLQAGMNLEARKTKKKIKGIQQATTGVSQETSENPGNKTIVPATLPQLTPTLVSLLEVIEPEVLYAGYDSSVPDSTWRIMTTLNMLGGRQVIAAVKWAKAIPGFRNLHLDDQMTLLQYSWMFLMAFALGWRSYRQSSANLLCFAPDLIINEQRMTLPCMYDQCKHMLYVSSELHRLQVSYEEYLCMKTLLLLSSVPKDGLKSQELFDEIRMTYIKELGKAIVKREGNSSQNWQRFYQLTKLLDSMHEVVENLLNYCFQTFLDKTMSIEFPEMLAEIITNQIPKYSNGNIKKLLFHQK

[6] = molecular target: Glucocorticoid receptor (Homo sapiens) (UniProt P04150); assay: GR-EFC Redistribution (AID 451; calls by dose curve; further: potency means the concentration at half of the fitted maximal effect); settings: CHO-K1 GR-EFC translocation, beta-gal luminescence, 2 h
In short: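 CHO-K1 cells stably expressing nuclear-localized β-gal enzyme acceptor and GR fused C-terminally to the enzyme donor fragment; ligand-driven nuclear translocation restores β-gal by complementation. Compounds titrated up to 46 uM final, 2 h at 37 °C; luminescence read.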

[7] = molecular target: Mitogen-activated protein kinase 10 (Mus musculus) (UniProt Q61831); assay: JNK3 AlphaScreen Assay (AID 530; active means well fitted curve in either direction with a large enough effect, not every such curve was filed as active;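 further: kinase came from lysate of stimulated human HepG2 cells; signal reports phosphorylation of biotinylated GST-cJun 1-79 at Ser73 with 10 µM ATP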)
In short: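 JNK3 came from HepG2 lysates pre-activated with IL-1beta and TNF-alpha and phosphorylated biotinylated GST-cJun (1-79) at 10 uM ATP, pH 7.6, room temperature. Compounds were titrated. AlphaScreen signal used anti-phospho-cJun (Ser73) antibody.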

[8] = molecular target: 3',5'-cyclic-AMP phosphodiesterase 4B (Homo sapiens) (UniProt Q07343); assay: qHTS Assay for Inhibitors of PDE-IV (AID 607; active means well fitted activation curve with a large enough effect in the main read-out, with a control signal flat, not every such curve was filed as active)
3',5'-cyclic-AMP phosphodiesterase 4B (Homo sapiens), sequence (Q07343 whole entry, looked up): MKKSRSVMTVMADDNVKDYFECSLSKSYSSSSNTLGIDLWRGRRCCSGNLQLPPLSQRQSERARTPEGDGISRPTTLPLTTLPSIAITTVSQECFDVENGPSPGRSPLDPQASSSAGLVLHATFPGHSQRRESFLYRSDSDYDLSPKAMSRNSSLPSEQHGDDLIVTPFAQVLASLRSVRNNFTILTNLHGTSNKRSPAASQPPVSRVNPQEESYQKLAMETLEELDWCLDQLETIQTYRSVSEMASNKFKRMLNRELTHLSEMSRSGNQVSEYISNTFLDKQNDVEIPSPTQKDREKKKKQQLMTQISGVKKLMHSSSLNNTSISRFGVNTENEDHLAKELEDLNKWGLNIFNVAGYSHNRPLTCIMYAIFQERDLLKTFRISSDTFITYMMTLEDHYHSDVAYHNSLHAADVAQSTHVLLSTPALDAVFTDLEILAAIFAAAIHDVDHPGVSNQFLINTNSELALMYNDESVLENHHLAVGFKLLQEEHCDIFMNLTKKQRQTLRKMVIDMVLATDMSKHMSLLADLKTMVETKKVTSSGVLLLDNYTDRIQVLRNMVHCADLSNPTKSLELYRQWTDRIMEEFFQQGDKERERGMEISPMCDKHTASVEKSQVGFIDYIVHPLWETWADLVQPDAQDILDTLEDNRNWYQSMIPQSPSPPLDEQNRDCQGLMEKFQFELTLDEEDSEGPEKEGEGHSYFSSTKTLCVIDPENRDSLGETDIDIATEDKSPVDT
In short: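 HEK293 ACTOne cells with CNG channel (1000/well), endogenous PDE4; membrane potential dye, compounds up to 22.9 uM final. Fluorescence Ex 535/Em 590; RO 20-1724 (100 uM final) as reference.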

[9] = molecular target: Cytochrome P450 2D6 (Homo sapiens) (UniProt P10635); assay: qHTS Assay for Inhibitors and Substrates of Cytochrome P450 2D6 (AID 891); further: nearly all actives have a fitted effect of over 60% in size; further: potency means the concentration at half of the fitted maximal effect;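 on activity change, negative = inhibition: luciferin methyl ether substrate demethylated by CYP2D6 with NADPH regeneration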
Cytochrome P450 2D6 (Homo sapiens), sequence (P10635 whole entry, looked up): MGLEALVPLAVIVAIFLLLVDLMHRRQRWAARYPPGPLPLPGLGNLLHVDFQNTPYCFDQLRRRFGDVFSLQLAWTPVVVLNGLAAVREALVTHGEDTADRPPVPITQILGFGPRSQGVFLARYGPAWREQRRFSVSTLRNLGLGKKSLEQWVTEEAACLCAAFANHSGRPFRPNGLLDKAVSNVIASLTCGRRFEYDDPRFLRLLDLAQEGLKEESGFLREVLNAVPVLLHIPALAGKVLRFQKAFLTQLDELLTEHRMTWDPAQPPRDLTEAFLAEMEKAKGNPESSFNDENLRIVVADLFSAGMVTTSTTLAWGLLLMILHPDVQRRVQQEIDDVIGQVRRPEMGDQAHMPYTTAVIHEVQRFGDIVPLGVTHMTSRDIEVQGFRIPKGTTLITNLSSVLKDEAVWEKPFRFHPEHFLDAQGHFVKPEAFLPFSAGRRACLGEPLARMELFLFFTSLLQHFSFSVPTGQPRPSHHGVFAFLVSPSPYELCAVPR
In short: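 Human CYP2D6 (5 nM) with 30 uM Luciferin-ME EGE (at Km) in 100 mM KPO4, compound preincubated 10 min, then NADPH regeneration system for 60 min at room temperature. Luciferin read by luminescence; normalized to 1.43 uM quinidine.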

[10] = molecular target: Cytochrome P450 3A4 (Homo sapiens) (UniProt P08684); assay: qHTS Assay for Activators of Cytochrome P450 3A4 (AID 885); further: nearly all actives have a fitted effect of over 65% in size
Cytochrome P450 3A4 (Homo sapiens), sequence (P08684 whole entry, looked up): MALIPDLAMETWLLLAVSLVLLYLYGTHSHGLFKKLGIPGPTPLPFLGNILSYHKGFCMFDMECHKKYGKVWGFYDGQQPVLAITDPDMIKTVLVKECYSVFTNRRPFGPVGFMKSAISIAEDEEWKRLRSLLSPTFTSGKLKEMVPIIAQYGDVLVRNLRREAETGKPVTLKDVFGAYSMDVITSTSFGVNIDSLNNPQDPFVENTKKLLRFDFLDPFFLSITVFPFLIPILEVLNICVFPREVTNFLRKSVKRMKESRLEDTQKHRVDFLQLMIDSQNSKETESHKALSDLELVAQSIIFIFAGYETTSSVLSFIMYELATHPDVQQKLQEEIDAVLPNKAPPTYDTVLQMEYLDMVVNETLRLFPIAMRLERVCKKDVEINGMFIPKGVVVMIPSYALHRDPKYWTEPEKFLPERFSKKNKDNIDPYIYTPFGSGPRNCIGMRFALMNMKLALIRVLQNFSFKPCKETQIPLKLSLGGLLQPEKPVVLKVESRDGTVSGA
In short: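 Human CYP3A4 (20 nM) with Luciferin-PPXE at 25 uM (its KM) in 200 mM KPO4; 10 min compound preincubation, then NADPH regeneration and 60 min reaction at RT. Luciferin read by luminescence; normalized to 57 uM ketoconazole full inhibition.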

[11] = qHTS Assay for Identification of Small Molecule Agonists for Thrombopoietin (TPO) Signaling Pathway (AID 917)
In short: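 Luminescence from a Glycoprotein IIb promoter–driven luciferase reporter served as read-out in murine Ba/F3 cells carrying the human TPO receptor. Cells, deprived of IL-3 overnight, received compounds with 26 pM TPO and were incubated 24 hrs at 37 C.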

[12] = molecular target: Muscarinic acetylcholine receptor M1 (Rattus norvegicus) (UniProt P08482); assay: qHTS Assay for Antagonists of Acetylcholine Muscarinic M1 Receptor: Kinetic Measurement of Intracellular Calcium Response (AID 943);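 further: Fluo-4 calcium signal as peak divided by basal fluorescence over 4 min; nearly all actives have a fitted effect of over 75% in size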
Muscarinic acetylcholine receptor M1 (Rattus norvegicus), sequence (P08482 whole entry, looked up): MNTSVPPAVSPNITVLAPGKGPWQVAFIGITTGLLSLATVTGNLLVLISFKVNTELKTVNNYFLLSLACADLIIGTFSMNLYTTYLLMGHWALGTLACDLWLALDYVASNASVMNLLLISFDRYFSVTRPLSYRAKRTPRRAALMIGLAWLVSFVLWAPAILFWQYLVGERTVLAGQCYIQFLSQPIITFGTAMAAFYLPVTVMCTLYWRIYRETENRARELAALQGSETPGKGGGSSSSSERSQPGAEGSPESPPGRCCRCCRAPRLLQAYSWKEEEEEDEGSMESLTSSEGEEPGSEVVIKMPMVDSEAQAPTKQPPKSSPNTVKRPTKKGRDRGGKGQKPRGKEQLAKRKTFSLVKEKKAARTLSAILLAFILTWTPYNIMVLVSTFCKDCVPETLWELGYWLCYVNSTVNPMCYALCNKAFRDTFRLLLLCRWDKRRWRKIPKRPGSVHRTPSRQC
In short: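 Intracellular calcium flux, recorded with Fluo-4 in a kinetic plate reader, served as signal; the response to carbachol at EC80 (100 nM final) was taken as maximal over minimal fluorescence after a 10 min compound pre-incubation in rat M1-CHO cells.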

[13] = molecular target: Muscarinic acetylcholine receptor M1 (Rattus norvegicus) (UniProt P08482); assay: qHTS Assay for Antagonists of Acetylcholine Muscarinic M1 Receptor: Measurement of IP-One Response (AID 944); further: nearly all actives have a fitted effect of over 75% in size
In short: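 Steps: plate transfected CHO-M1 cells overnight; add test compound, 10 min; add carbachol (200 nM, EC80) in stimulation buffer with LiCl; incubate 30 min; add labelled IP1 tracer and anti-IP1 antibody in lysis buffer; read HTRF after 10 min.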

[14] = molecular target: Pyruvate kinase PKM (Homo sapiens) (UniProt P14618); assay: qHTS Assay for Activators of Human Muscle Pyruvate Kinase (AID 954; active means well fitted curve in the direction sought with a large enough effect, not every such curve was filed as active)
Pyruvate kinase PKM (Homo sapiens), sequence (P14618 whole entry, looked up): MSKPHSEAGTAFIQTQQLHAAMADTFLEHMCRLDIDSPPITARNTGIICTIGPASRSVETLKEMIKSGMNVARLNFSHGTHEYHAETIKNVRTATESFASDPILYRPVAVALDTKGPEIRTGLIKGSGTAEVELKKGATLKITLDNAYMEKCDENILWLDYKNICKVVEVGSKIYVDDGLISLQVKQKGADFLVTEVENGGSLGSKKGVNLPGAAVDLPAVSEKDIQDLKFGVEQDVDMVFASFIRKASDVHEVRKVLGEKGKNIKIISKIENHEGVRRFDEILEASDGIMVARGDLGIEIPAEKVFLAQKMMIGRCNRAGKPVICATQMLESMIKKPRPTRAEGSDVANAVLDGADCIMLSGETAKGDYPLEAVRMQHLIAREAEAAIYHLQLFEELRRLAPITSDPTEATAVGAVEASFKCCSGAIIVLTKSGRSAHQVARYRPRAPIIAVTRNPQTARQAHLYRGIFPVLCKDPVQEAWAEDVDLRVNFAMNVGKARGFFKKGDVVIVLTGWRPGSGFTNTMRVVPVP
In short: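 Purified human PKM2 (0.1 nM) with 0.5 mM PEP (Km) and 0.1 mM ADP in 50 mM imidazole pH 7.2, KCl, MgCl2, 1 h at room temperature; ATP formed read by coupled luciferase luminescence. Normalized to no-enzyme/110 uM thiadiazolimine inhibition; 0.3 nM enzyme column for activation.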

[15] = molecular target: Alpha-galactosidase A (Homo sapiens) (UniProt P06280); assay: Counterscreen for Glucocerebrosidase Inhibitors: qHTS Assay for Human alpha-Galactosidase at pH 4.5 (AID 992)
Alpha-galactosidase A (Homo sapiens), sequence (P06280 whole entry, looked up): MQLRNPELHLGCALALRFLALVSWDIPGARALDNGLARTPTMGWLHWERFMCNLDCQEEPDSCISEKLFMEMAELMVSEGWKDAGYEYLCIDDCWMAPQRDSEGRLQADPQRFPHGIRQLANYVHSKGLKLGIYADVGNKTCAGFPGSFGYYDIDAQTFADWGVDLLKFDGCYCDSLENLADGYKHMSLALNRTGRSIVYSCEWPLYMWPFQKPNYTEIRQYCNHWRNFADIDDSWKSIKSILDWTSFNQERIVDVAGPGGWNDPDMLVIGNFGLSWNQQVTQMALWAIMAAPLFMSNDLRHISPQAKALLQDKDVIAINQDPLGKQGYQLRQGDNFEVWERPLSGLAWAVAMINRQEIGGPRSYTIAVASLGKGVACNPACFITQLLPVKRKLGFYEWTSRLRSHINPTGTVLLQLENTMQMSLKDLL
In short: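 Human enzyme (2 nM) with 80 uM 4-methylumbelliferyl alpha-D-galactopyranoside in 50 mM citric acid, 0.005% Tween-20, pH 4.5, 20 min at room temperature. Compounds 0.7 nM–77 uM; fluorescence Ex 365/Em 440 after pH 10 stop; AC50 from Hill fits.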

[16] = molecular target: alpha-glucosidase (Oryza sativa, rice) (UniProt Q653V4); assay: Counterscreen for Glucocerebrosidase Inhibitors: qHTS Assay for Rice alpha-Glucosidase at pH 5.0 (AID 997)
In short: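 Rice alpha-glucosidase (4 nM final) with 400 uM 4-methylumbelliferyl-alpha-D-glucopyranoside in citrate buffer pH 5.0, 20 min at room temperature, stopped at pH 10; fluorescence 365/440 nm, compounds 0.7 nM–77 uM, AC50 from Hill fits.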

[17] = molecular target: Pyruvate kinase (Leishmania mexicana) (UniProt Q27686); assay: qHTS Validation Assay for Inhibitors of Leishmania Mexicana Pyruvate Kinase (AID 945)
Pyruvate kinase (Leishmania mexicana), sequence (Q27686 2-499 E452W): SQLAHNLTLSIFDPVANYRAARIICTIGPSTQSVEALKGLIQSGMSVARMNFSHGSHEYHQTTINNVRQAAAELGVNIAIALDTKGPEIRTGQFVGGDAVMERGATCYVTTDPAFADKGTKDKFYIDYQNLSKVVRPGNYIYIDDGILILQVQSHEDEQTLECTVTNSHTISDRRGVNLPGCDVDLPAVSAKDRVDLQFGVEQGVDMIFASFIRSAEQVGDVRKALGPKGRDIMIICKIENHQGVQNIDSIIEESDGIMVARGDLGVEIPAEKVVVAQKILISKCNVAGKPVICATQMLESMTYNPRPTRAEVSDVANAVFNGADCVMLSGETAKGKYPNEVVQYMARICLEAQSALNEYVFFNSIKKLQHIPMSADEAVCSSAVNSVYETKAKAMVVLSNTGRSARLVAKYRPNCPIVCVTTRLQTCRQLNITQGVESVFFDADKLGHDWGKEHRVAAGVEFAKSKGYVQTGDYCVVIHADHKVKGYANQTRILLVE
In short: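 An endpoint luciferase assay: 0.2 nM LmPYK E451W turns over 0.5 mM PEP with 0.1 mM ADP for 1 h at room temperature, pH 7.2, before PKLight addition. Values are normalized to DMSO-only wells.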

[18] = molecular target: Cytochrome P450 2C19 (Homo sapiens) (UniProt P33261); assay: qHTS Assay for Inhibitors and Substrates of Cytochrome P450 2C19 (AID 899); further: nearly all actives have a fitted effect of over 60% in size
In short: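 NADPH-dependent conversion of Luciferin-H EGE (10uM, at KM) by 5nM enzyme in 50mM KPO4, 60 min at 37C following 10 min compound preincubation. Stopped with luciferin detection buffer; luminescence read after 20 min.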

Cc1sc2ccccc2[n+]1CCC(=O)O
activity change, negative = inhibition [1]: 3.36%
Potency [2]: inactive
activity change, negative = inhibition [3]: 16.6%
activity, negative = inhibition [4]: 8%
Potency [5]: > 46 µM
Potency [6]: > 9.22 µM
Potency [7]: inactive
Potency [8]: inactive
Potency [9]: inactive

N.N.N.N.N.N.N.N.N.N.N.N.N.N.O.O.[Ru].[Ru].[Ru]
activity change, negative = inhibition [1]: 17.6% [at 38 µM]
Potency [2]: inactive
activity change, negative = inhibition [3]: -5.33% [at 38 µM]
activity, negative = inhibition [4]: -27% [at 38 µM]
Potency [5]: > 46 µM
Potency [6]: > 46 µM
Potency [7]: inactive
Potency [8]: inactive
Potency [10]: inactive
outcome [11]: inactive
Potency [12]: inactive
Potency [13]: inactive
outcome [14]: inactive
outcome [15]: inactive
Potency [16]: inactive

Nc1ncnc2c1ncn2[C@@H]1O[C@@H](C(=O)NC2CC2)[C@H](O)[C@@H]1O
activity change, negative = inhibition [1]: -9.63% [at 38 µM]
Potency [2]: inactive
activity change, negative = inhibition [3]: -15.3% [at 38 µM]
activity, negative = inhibition [4]: -7% [at 38 µM]
Potency [5]: > 46 µM
Potency [6]: > 46 µM
Potency [7]: inactive
Potency [10]: inactive
outcome [11]: inactive
Potency [12]: inactive
Potency [13]: inactive
outcome [17]: inactive
outcome [14]: inactive
outcome [15]: inactive
Potency [16]: inactive

Cc1ccccc1N1CCN(S(=O)(=O)C[C@@]23CC[C@H](C[C@H]2NC(=O)[C@@H](N)CCS(C)(=O)=O)C3(C)C)CC1
activity change, negative = inhibition [1]: 28.6% [at 38 µM]
Potency [2]: inactive
activity change, negative = inhibition [3]: 14% [at 38 µM]
activity, negative = inhibition [4]: -9.73% [at 38 µM]
Potency [5]: > 46 µM
Potency [6]: > 46 µM
Potency [7]: inactive
Potency [10]: inactive
outcome [11]: inactive
Potency [12]: inactive
Potency [13]: inactive
outcome [17]: inactive
outcome [14]: inactive
outcome [15]: inactive
Potency [16]: inactive

CC[C@H](C)C(=O)O[C@@H]1CCC=C2C=C[C@H](C)[C@@H](CC[C@H]3C[C@@H](O)CC(=O)O3)[C@H]21
activity change, negative = inhibition [1]: -28.7% [at 38 µM]
Potency [2]: inactive
activity change, negative = inhibition [3]: 6.96% [at 38 µM]
activity, negative = inhibition [4]: 10.1% [at 38 µM]
Potency [5]: > 46 µM
Potency [6]: > 46 µM
Potency [7]: inactive
Potency [8]: inactive
Potency [9]: inactive
Potency [18]: inactive

O=C(Oc1ccc2c(c1)CN(Cc1ccccc1)CO2)c1ccccc1
activity change, negative = inhibition [1]: 10.8%
activity change, negative = inhibition [2]: -14.3% [at 2.29 µM]
activity change, negative = inhibition [3]: 13.3%
activity, negative = inhibition [4]: 2.87%
Potency [5]: > 46 µM
Potency [6]: > 9.22 µM
Potency [7]: inactive
Potency [8]: inactive
Potency [10]: inactive
Potency [9]: 0.501 µM (active)
